PubChem BioAssay (EPA / NIEHS)
Calls of active or inactive are those of the source. How the source made its calls: active means hit-call score of the fitted dose curve at least 0.9, where 1 is the maximum; inactive means score below 0.9.

assay: ATG_CRE_CIS: Attagene CIS-FACTORIAL HepG2 Assay for human cAMP Responsive Element (CRE) binding protein 3 (AID 2282926); details: HepG2 CRE cis-reporter, Attagene multiplexed mRNA; actives raise or lower the signal
Experimental: ATG_CIS is a cell-based, multiplexed-readout assay that uses HepG2, a human liver cell line, with measurements taken at 24 hours after chemical dosing in a 24-well plate.ATG_CRE_CIS is one of 52 assay component(s) measured or calculated from the ATG_CIS assay. It is designed to make measurements of mRNA induction, a form of inducible reporter, as detected with fluorescence intensity signals by Reverse transcription polymerase chain reaction (RT-PCR) and Capillary electrophoresis technology.Data from the assay component ATG_CRE_CIS was analyzed into 1 assay endpoint. This assay endpoint, ATG_CRE_CIS, was analyzed with bidirectional fitting relative to DMSO as the negative control and baseline of activity. Using a type of inducible reporter, measures of mRNA for gain or loss-of-signal activity can be used to understand the reporter gene at the transcription factor-level as they relate to the gene CREB3. Furthermore, this assay endpoint can be referred to as a primary readout, because this assay has produced multiple assay endpoints where this one serves a reporter gene function. To generalize the intended target to other relatable targets, this assay endpoint is annotated to the dna binding intended target family, where the subfamily is basic leucine zipper.
Human liver HepG2 cells are transiently transfected with multiple reporter transcription units (MRTUs) in 6-well plates using FuGene 6 reagent (Roche; 3 ml FuGene/1 mg DNA). The MRTU constructs are regulated by a cis-regulating element (promoter). […] A major difference between the CIS and TRANS system is that in CIS activities of endogenous TFs are measured, whereas the TRANS assay evaluates changes in activities of exogenous, chimeric NR-Gal4 proteins. […] At the end of 24 hour incubation, total RNA was isolated using TriZol reagent (Invitrogen). The isolated RNA is then reverse-transcribed using oligo(dT) primer and Mo-MLV reverse transcriptase (Invitrogen) with DNAse I (Ambion) treatment for 30 min. The one-tenth of the produced cDNA was amplified by PCR using Taq DNA polymerase (Invitrogen) and two reporter sequence-specific primers. The PCR products were fluorescently labeled by primer extension with 6-arboxyfluorescein (6-FAM) 5'-labeled reporter sequence-specific primer (2 min at 95 C, 20 s at 68 C and 10 min at 72 C) and these products were digested with 5U of HpaI (New England Biolabs) for 2h at 37 C. The fragments were purified using Qiaquick PCR columns (Qiagen), analyzed on an ABI 3130xL genetic analyzer (Applied Biosystems) with peak positions identified by using a set of X-rhodamine (ROX)-labeled MapMarker1000 molecular weight standards (BioVentures). The raw capillary electrophoresis data was processed using Attagraph software (Attagene).

outcome, inactive:
C#CC(C)N(C)C(=O)Nc1ccc(Cl)cc1 (stereo not given)
COCCOCCOCCO
CC1=CC[C@@]23C[C@@H]1C(C)(C)[C@@H]2CC[C@H]3C
CC(C)C[C@H](NC(=O)OCC1c2ccccc2-c2ccccc21)C(=O)O
CCCCCCCC(=O)OCCCCCC
CC1(C)C2=CCCC(C)(C)[C@]23CC[C@H]1C3
C[N+](C)(C)CCCCCC[N+](C)(C)C
CCCOCCO
C1CCOC1
CCCCOCC
CC=CC=CCOC(=O)C(C)C
OCCc1ccccc1
CCCCCCCCCCCCS(=O)(=O)Cl
CC1(C)C(=O)N(Cl)C(=O)N1Br
CC(C)=CCCC(C)CCOC=O (stereo not given)
CCCCC(CC)COC(=O)c1ccc(O)cc1 (stereo not given)
CCCN(CCC)S(=O)(=O)c1ccc(C(=O)O)cc1
CC[N+](C)(CC)CC
CC(C)C(OC(=O)c1ccccc1)C(C)(C)COC(=O)c1ccccc1 (stereo not given)
COc1cc(C(C)C)ccc1C
COC(=O)C=C(C)CCC=C(C)C
CCCCSCCCC
CC(=O)O[C@@H]1CC2CCC1(C)C2(C)C (stereo not given in full)
CCCCOC(=O)CCCCCCCC(=O)OCCCC
CC1(C)O[C@@H]2[C@@H](CO[C@@]3(COS(N)(=O)=O)OC(C)(C)O[C@@H]23)O1
CCC(Cl)C(Cl)C(Cl)CC(Cl)C(Cl)C(C)Cl (stereo not given)
COC(C)(C)CCCC(C)CC=O (stereo not given)
C=C(CC(=O)O)C(=O)O
CCc1ccc(O)cc1
CCN(CCC#N)c1ccc(N=Nc2ccc([N+](=O)[O-])cc2)cc1
CC(C)CCOC(=O)c1ccccc1
FC(F)(F)COCC(F)(F)F
C=C(C)[C@H]1CC=C(C)C(=O)C1
[Cl][Au]([Cl])[Cl]
CC(C)=CCCC(C)CC(=O)O (stereo not given)

AC50, active:
CCCCCCCCN1CCCC1=O 151 µM
CCCCCCCCSCCO 100 µM
CCOC(=O)C(C#N)=C(c1ccccc1)c1ccccc1 63 µM
CCCC(=O)C(CC)Sc1ccoc1C (stereo not given) 25.7 µM
CSc1c(Cl)c(Cl)c(Cl)c(Cl)c1Cl 169 µM
